Source: PubChem
Most compounds without a hit are left out; they make up all but 19% or so of the library.
HT1080-NT tox = kills 2HG-producing HT-1080-NT fibrosarcoma cells. HT-1080-NT fibrosarcoma viability, CellTiter-Glo ATP luminescence, 48 h. Potency, µM (top dose mostly 46.1 µM), inactives show top-dose activity, negative = less viability, usual class: cytotoxic. 360,000 tested, 1.6% active;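 further: NT is the 2HG producing partner of a matched IDH1 knockdown line; potency means the concentration at half of the fitted maximal effect; 0% = DMSO-treated cells and -100% = media-only wells without cells; nearly all actives have a fitted effect of over 55% in size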
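Viability by CellTiter-Glo luminescence after 48 h compound exposure at 37C of HT-1080-NT cells (750/well, RPMI, 5% FBS). % activity scaled between DMSO wells and medium-only wells, then curve-fitted and categorized by curve class.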
DT40 TDP1 CPT = DT40-hTDP1 cell growth loss with CPT | chicken DT40 Tdp1-/-;hTDP1 cells + 20 nM CPT, ATP luminescence, 48 h | Potency, µM (titrated, usually from 46.2 µM), inactives show top-dose activity change, negative = growth inhibition, most hits filed as inhibitors | 420,000 tested, 12% active | AID 686979; further: potency means the concentration at half of the fitted maximal effect; nearly all actives have a fitted effect of over 55% in size
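Chicken DT40 Tdp1-/- cells stably complemented with human TDP1 were seeded at 400 cells/well in medium containing 20 nM camptothecin, exposed to pin-transferred compounds, and grown at 37 °C for at least 48 hr. Viability was read as ATP luminescence.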
IL-1B inflam inh = inhibitors of inflammasome signaling (IL-1 beta secretion); THP-1 LPS/ATP IL-1B secretion, AlphaLISA, 16 h; stronger effect = lower value; activity change, % at 57.5 µM; 360,000 tested, 4.7% active; in the data active means activity change below about -50%; inconclusive means mostly about -30% to -49%
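Secreted IL-1B measured by AlphaLISA bead assay after 16 h compound exposure of THP-1 cells; compounds (final up to 57.5 uM) added 1 h before LPS (250 ng/mL) and ATP (1.25 mM) stimulation; lower signal means less secretion.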
TDP1 cell noCPT = qHTS for Inhibitors of human tyrosyl-DNA phosphodiesterase 1 (TDP1): qHTS in cells in absence of CPT; DT40 Tdp1-/- hTDP1 cells, no CPT, ATP luminescence, 48 h; Potency, µM (titrated, usually from 46.2 µM), without a hit: top-dose activity change, negative = growth inhibition, most hits filed as inhibitors; 420,000 tested, 15% active; AID 686978, 2013; further: potency means the concentration at half of the fitted maximal effect; nearly all actives have a fitted effect of over 55% in size
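Chicken DT40 Tdp1-/- cells stably complemented with human TDP1 were seeded at 400 cells/well with DMSO in place of 20 nM camptothecin. After compound pinning, cells grew at least 48 hr at 37 °C; viability read by CellTiter-Glo luminescence.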
HT1080 IDH1KD tx = toxicity to HT-1080 IDH1 knockdown cells (counter line). HT-1080 IDH1 knockdown viability, ATP luminescence, 48 h. Potency, µM (titrated, usually from 46.1 µM), without a hit: top-dose activity, negative = toxicity, actives largely listed as cytotoxic. 360,000 tested, 2% active. AID 686971;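 further: potency means the concentration at half of the fitted maximal effect; 0% = DMSO wells and -100% = cell-free medium wells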
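In this qHTS, HT-1080 cells depleted of IDH1 are exposed for 48 h at 37 °C to compound titrations. Toxicity is scored from CellTiter-Glo luminescence, with DMSO as full viability and medium alone as none.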
Active calls of the source: *; [ ] = dose if it differs, or a comment. Unless noted, the call rests on the fitted dose curve; in most records, active means well fitted curve in the direction sought with a large enough effect; inconclusive means small, poorly fitted or top-dose-only effect, or another doubt; inactive means no such curve, though single readings can be large; an effect the other way counts as inactive or inconclusive. Unless noted, on the % scale 0 is the no-effect control and ±100 the full control effect.

What do the screens show for `CSc1ccc(CN2CCC(Oc3cccc(C(=O)N4CCCC4)c3)CC2)cc1`?
HT1080-NT tox: -4%; DT40 TDP1 CPT: 21µM*; IL-1B inflam inh: 0; TDP1 cell noCPT: 18µM*; HT1080 IDH1KD tx: 4%

Results for COc1ccc(CC(=O)Nc2cccc(-c3nnc(-c4ccc(C)cc4)o3)c2)cc1OC ?
HT1080-NT tox: inconclusive; DT40 TDP1 CPT: 6.5µM*; IL-1B inflam inh: -99*; TDP1 cell noCPT: 5.2µM*; HT1080 IDH1KD tx: inconclusive

What do the screens show for `Cc1ccc(Nc2nc(OC(C(F)(F)F)C(F)(F)F)nc(N3CCOCC3)n2)cc1`?
HT1080-NT tox: -1%; DT40 TDP1 CPT: inconclusive; IL-1B inflam inh: -80*; TDP1 cell noCPT: 15µM*; HT1080 IDH1KD tx: -4%

How did CCC(C(=O)NC1CCCC1)n1c(-c2ccnc3ccccc23)nc2ccccc21 (configuration not stated) do in these assays?
HT1080-NT tox: -11%; DT40 TDP1 CPT: inconclusive; IL-1B inflam inh: -59*; TDP1 cell noCPT: inconclusive; HT1080 IDH1KD tx: -17%

How did COc1ccccc1NC(=O)CN(Cc1ccco1)C(=O)c1cc(Cl)c(OC)c(OC)c1 do in these assays?
HT1080-NT tox: -3%; DT40 TDP1 CPT: inconclusive; IL-1B inflam inh: 3; TDP1 cell noCPT: inconclusive; HT1080 IDH1KD tx: 1%

What do the screens show for `Cc1nc(Nc2ccccc2)sc1-c1ccccc1`?
HT1080-NT tox: inconclusive; DT40 TDP1 CPT: inconclusive; IL-1B inflam inh: -13; TDP1 cell noCPT: inconclusive; HT1080 IDH1KD tx: inconclusive

How did CCC(=O)N1c2ccc(S(=O)(=O)N3CCN(c4ccccc4Cl)CC3)cc2CC1C (configuration not stated) do in these assays?
HT1080-NT tox: inconclusive; DT40 TDP1 CPT: inconclusive; IL-1B inflam inh: 12; TDP1 cell noCPT: inconclusive; HT1080 IDH1KD tx: -22%

How did COc1cc(C2CC(=O)Oc3c(C(CCN4CCN(c5ccccc5)CC4)c4ccc(N(C)C)cc4)c(OC)cc(OC)c32)cc(OC)c1OC (configuration not stated) do in these assays?
HT1080-NT tox: 0%; DT40 TDP1 CPT: inconclusive; IL-1B inflam inh: -7; TDP1 cell noCPT: inconclusive; HT1080 IDH1KD tx: 7%

Results for C=CCn1c2ccccc2c(=O)c2cc(C#CC[C@@H](C)O)ccc21 ?
HT1080-NT tox: -11%; DT40 TDP1 CPT: 8.2µM*; IL-1B inflam inh: -67*; TDP1 cell noCPT: 10µM*; HT1080 IDH1KD tx: -2%

Results for COc1ccc2c(c1OC)OCC2C (configuration not stated) ?
HT1080-NT tox: 3%; DT40 TDP1 CPT: inconclusive; IL-1B inflam inh: 14; TDP1 cell noCPT: 18µM*; HT1080 IDH1KD tx: 8%

Results for Oc1ccc(/C=N/Nc2ccnc3cc(Cl)ccc23)c(O)c1O ?
HT1080-NT tox: 3%; DT40 TDP1 CPT: inconclusive; IL-1B inflam inh: 11; TDP1 cell noCPT: inconclusive; HT1080 IDH1KD tx: -5%

What do the screens show for `COc1cc(-c2nc3cnccn3c2NC(C)(C)CC(C)(C)C)ccc1O`?
HT1080-NT tox: -5%; DT40 TDP1 CPT: inconclusive; IL-1B inflam inh: 0; TDP1 cell noCPT: inconclusive; HT1080 IDH1KD tx: -12%

How did COC(=O)c1ccccc1NC(=O)C1CCCN(S(C)(=O)=O)C1 (configuration not stated) do in these assays?
HT1080-NT tox: -5%; DT40 TDP1 CPT: -1%; IL-1B inflam inh: 20; TDP1 cell noCPT: -2%; HT1080 IDH1KD tx: 1%

How did COC(=O)c1ccccc1NC(=O)c1cc2c(-c3ccc(OC)c(OC)c3)nn(C)c2s1 do in these assays?
DT40 TDP1 CPT: -12%; TDP1 cell noCPT: -18%

Results for CO[C@H]1[C@H](NC(=O)c2ccsc2)c2ccccc2C12CCN(Cc1cc3ccccc3o1)CC2 ?
DT40 TDP1 CPT: -11%[9.04 µM]; TDP1 cell noCPT: inconclusive

Results for CC(=O)N1CCCc2cc(S(=O)(=O)N3CCCC(C(=O)NCc4ccc(C)cc4)C3)ccc21 (configuration not stated) ?
HT1080-NT tox: -1%; DT40 TDP1 CPT: 18µM*; IL-1B inflam inh: 82; TDP1 cell noCPT: 23µM*; HT1080 IDH1KD tx: -12%

What do the screens show for `CC1CC(C)C(=NNC(N)=O)C(C(O)CC2CCC(=O)NC2=O)C1` (configuration not stated)?
HT1080-NT tox: -3%; DT40 TDP1 CPT: 1.6µM*; IL-1B inflam inh: -17; TDP1 cell noCPT: 2.3µM*; HT1080 IDH1KD tx: inconclusive

How did Cc1ccc(N(Cc2cccs2)C(=O)c2ccccc2Cl)cc1 do in these assays?
DT40 TDP1 CPT: 13µM*; TDP1 cell noCPT: 18µM*

What do the screens show for `CCC(C(=O)NCCCN1CC(C)CC(C)C1)n1ncn2c(cc3occc32)c1=O` (configuration not stated)?
HT1080-NT tox: -5%; DT40 TDP1 CPT: -4%; IL-1B inflam inh: -17; TDP1 cell noCPT: 24%; HT1080 IDH1KD tx: -1%

How did COc1cccc(OC)c1OCCCCc1c(C)n[nH]c1C do in these assays?
HT1080-NT tox: 1%; DT40 TDP1 CPT: 26µM*; IL-1B inflam inh: 2; TDP1 cell noCPT: inconclusive; HT1080 IDH1KD tx: -3%

How did COc1ccc(C(O)(C2CCCCC2)C(CN2CCOCC2)c2ccccc2)cc1 (configuration not stated) do in these assays?
HT1080-NT tox: inconclusive; DT40 TDP1 CPT: 26µM*; IL-1B inflam inh: -5; TDP1 cell noCPT: inconclusive; HT1080 IDH1KD tx: inconclusive

What do the screens show for `Cc1ccc(CNC(=O)c2ccc3c(c2)NC(=O)C(CS(=O)(=O)Cc2cccc(C)c2)N3)cc1` (configuration not stated)?
DT40 TDP1 CPT: -5%; TDP1 cell noCPT: inconclusive

What do the screens show for `COC(=O)c1cc(OC)c(OC)cc1NC(=O)C1CCC(=O)N1S(=O)(=O)c1ccc(C)cc1` (configuration not stated)?
HT1080-NT tox: -1%; DT40 TDP1 CPT: 21µM*; IL-1B inflam inh: 11; TDP1 cell noCPT: 18µM*; HT1080 IDH1KD tx: 1%

What do the screens show for `Cc1cccc(Nc2nc(N)nc(CCl)n2)c1C`?
HT1080-NT tox: 1.6µM*; DT40 TDP1 CPT: 10µM*; TDP1 cell noCPT: 16µM*; HT1080 IDH1KD tx: 1.8µM*

What do the screens show for `Cc1ccc2c(c1)C(=O)C(=O)N2CC1COc2ccccc2O1` (configuration not stated)?
HT1080-NT tox: -2%; DT40 TDP1 CPT: 2.3µM*; IL-1B inflam inh: -93*; TDP1 cell noCPT: 2.3µM*; HT1080 IDH1KD tx: inconclusive

Results for COC(=O)c1ccc(NC(=O)C(C)N2Cc3ccccc3C2=O)cc1 (configuration not stated) ?
DT40 TDP1 CPT: -3%; TDP1 cell noCPT: -25%

What do the screens show for `COc1ccc2c(c1)CCc1c(C(=O)NCCc3ccc(OC)c(OC)c3)noc1-2`?
HT1080-NT tox: 10%; DT40 TDP1 CPT: inconclusive; IL-1B inflam inh: -17; TDP1 cell noCPT: 13µM*; HT1080 IDH1KD tx: -7%

How did COc1ccc(N2CCN(C(=O)C(CC(C)C)NS(=O)(=O)c3ccc4nc(C)sc4c3)CC2)cc1 (configuration not stated) do in these assays?
DT40 TDP1 CPT: 12µM*; TDP1 cell noCPT: -82%
